Experimental data as given in PubChem BioAssay (NCI).
About 83,000 compounds went through this panel and 20% of them were active in at least one assay; those are over-represented in the sample as a whole.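 Percent growth is the endpoint: 0 to 100 indicates growth inhibition (40 means 60% inhibition), 0 means no net growth, and negative values indicate cell death.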 Unmarked numbers belong to inactive results. The source made the active and inactive calls. How the source made its calls: active means growth percent below 10; inactive means the rest.

Columns and labels:
Experiment in all cases: NCI-60 one-dose screen, 48 h (100 = growth as untreated, 0 = no growth, -100 = all killed)
Settings in all cases: 10 µM unless noted
NCI-H23 lung = test system: NCI-H23 lung
NCI-H226 lung = test system: NCI-H226 lung
NCI-H322M lung = test system: NCI-H322M lung
HOP-62 NSCLC = test system: HOP-62 NSCLC
NCI-H460 lung = test system: NCI-H460 lung
HOP-92 NSCLC = test system: HOP-92 NSCLC
NCI-H522 lung = test system: NCI-H522 lung
A549/ATCC NSCLC = test system: A549/ATCC NSCLC
786-0 renal = test system: 786-0 renal
COLO 205 colon = test system: COLO 205 colon
DU-145 prostate = test system: DU-145 prostate
K-562 leukemia = test system: K-562 leukemia
MALME-3M melanoma = test system: MALME-3M melanoma
MDA-MB-231 breast = test system: MDA-MB-231 breast
RXF 393 renal = test system: RXF 393 renal
SF-268 CNS = test system: SF-268 CNS
SF-295 CNS = test system: SF-295 CNS
SF-539 CNS = test system: SF-539 CNS
UACC-257 melanoma = test system: UACC-257 melanoma
M14 melanoma = test system: M14 melanoma

SMILES | growth (NCI-H23 lung) | growth (NCI-H226 lung) | growth (NCI-H322M lung) | growth (HOP-62 NSCLC) | growth (NCI-H460 lung) | growth (HOP-92 NSCLC) | growth (NCI-H522 lung) | growth (A549/ATCC NSCLC) | growth (786-0 renal) | growth (COLO 205 colon) | growth (DU-145 prostate) | growth (K-562 leukemia) | growth (MALME-3M melanoma) | growth (MDA-MB-231 breast) | growth (RXF 393 renal) | growth (SF-268 CNS) | growth (SF-295 CNS) | growth (SF-539 CNS) | growth (UACC-257 melanoma) | growth (M14 melanoma)
CCC(=C(c1ccc(OCCN(C)C)cc1)c1ccc(OCCN(C)C)cc1)c1ccc(Cl)cc1 | 21.9% | 21.7% | 5.04% (active) | -65.7% (active) | -64.8% (active) | -5.13% (active) | -48.3% (active) | -72.3% (active) | -80.7% (active) | -67.3% (active) | -28.8% (active) | -16.7% (active) | -83.7% (active) | -79.5% (active) | -85.4% (active) | -37.1% (active) | -72.2% (active) | -82.8% (active) | -69.8% (active) | -66.3% (active)
CN1CCN(Cc2ccc(NC(=O)c3cncc(C#Cc4cnc5ccc(OCCCS(C)(=O)=O)nn45)c3)cc2C(F)(F)F)CC1 | -50.9% (active) | -60.1% (active) | -16.6% (active) | -47.7% (active) | -64.1% (active) | -27.3% (active) | -76% (active) | -9.65% (active) | -16% (active) | -66.9% (active) | 1.01% (active) | 5.44% (active) | -80.5% (active) | -20.7% (active) | -79.6% (active) | -45.8% (active) | 0.237% (active) | -68.4% (active) | -27.6% (active) | -78.9% (active)
CN(C)c1cccc2c(S(=O)(=O)Nc3cccc(-c4csc(NC(=O)CCCCCN5CCN(CCO)CC5)n4)c3)cccc12 | 81.3% | 91.2% | 88.2% | 84.9% | 82.6% | 37.5% | 84.4% | 74.9% | 77.5% | 81.1% | 90.6% | 7.77% (active) | 55.9% | 84.1% | 66.7% | 93.5% | 60.5% | 54.7% | 78.3% | 73.7%
Cc1ccc2c(n1)C(=O)C(Cl)=C(Nc1ccc(C(=O)OC(C)(C)C)cc1)C2=O | 75.2% [9.25 µM] | 85.8% [9.25 µM] | 101% [9.25 µM] | 106% [9.25 µM] | 102% [9.25 µM] | -54.9% [9.25 µM] (active) | -14.1% [9.25 µM] (active) | 99.9% [9.25 µM] | -56.4% [9.25 µM] (active) | -46.1% [9.25 µM] (active) | 97.9% [9.25 µM] | 0.658% [9.25 µM] (active) | 24% [9.25 µM] | 53.9% [9.25 µM] | -19.3% [9.25 µM] (active) | 87.6% [9.25 µM] | 104% [9.25 µM] | 100% [9.25 µM] | 29.5% [9.25 µM] | 61.3% [9.25 µM]
CSc1ccc(/C(=N/N=C(N)N)c2ccc(Cl)cc2)cc1 | 12.6% | 27% | 30.1% | 6.91% (active) | -12.7% (active) | -4.16% (active) | -41.9% (active) | 4.66% (active) | 4.8% (active) | -89.4% (active) | 9.65% (active) | 1.76% (active) | 22.5% | 7.57% (active) | 16.5% | 19.3% | 8.73% (active) | -10.3% (active) | 57.8% | -90.9% (active)
CC[C@]12C=CCN3CC[C@@]4(c5ccc(OC)cc5N(C)[C@H]4[C@@](O)(C(=O)OC)[C@@H]1OC(=O)CCN1CCc4ccccc4C1)[C@@H]32 | 81.9% | 98.9% | 96.1% | 87.5% | 96.8% | 40.1% | 101% | 87.8% | 92.7% | 74.3% | 106% | 75.4% | 89.2% | 84.9% | -95.9% (active) | 85.2% | 104% | 95.9% | 100% | 98.2%
O=C1Nc2ccccc2/C1=C/c1ccc(OCC(=O)c2ccccc2)cc1 | 101% | 89% | 98% | 99.7% | 102% | 97.1% | 104% | 99.5% | 107% | 117% | 99.5% | 88.9% | 98.4% | 96.2% | 101% | 96.4% | 107% | 90.6% | 105% | 95.7%
O=C(Nc1cccc(C(F)(F)F)c1)N1CCN(c2cc(-c3cn(-c4ccccc4)nc3-c3cccc(O)c3)ccn2)CC1 | 37.7% | 30.3% | 73.9% | 91.3% | 63.4% | 35.7% | 31% | 44.8% | 54.6% | 60% | 61.2% | 30.6% | 46.3% | 54% | 46.7% | 59.4% | 22.8% | 54.7% | 67.6% | 41.2%
CN1CCN(Cc2ccc(NC(=O)c3cncc(C#Cc4cnc5ccc(NCCO)nn45)c3)cc2C(F)(F)F)CC1 | -40.2% (active) | -14% (active) | -15% (active) | -41.5% (active) | -78% (active) | -27.1% (active) | -75.8% (active) | 1.34% (active) | -17.9% (active) | -82.3% (active) | -2.12% (active) | 5.38% (active) | -69.7% (active) | 1.53% (active) | -74.3% (active) | -40.9% (active) | 16.6% | -74.4% (active) | -6.58% (active) | -70.9% (active)
O=C(COc1ccc(/C=C2\C(=O)Nc3ccc(F)cc32)cc1)Nc1ccccc1 | 95% | 96.6% | 99.3% | 99.5% | 96.1% | 116% | 93.9% | 96.7% | 105% | 113% | 104% | 89.6% | 102% | 104% | 120% | 95.1% | 105% | 93.8% | 104% | 94.4%
COc1ccc(/C=N\NC(=O)c2cnn(CC(O)c3ccccc3)c2N)cc1OCc1ccc(Cl)cc1 (stereo not given) | 74.7% | 90.7% | 85% | 84.1% | 44.3% | 86% | 92.7% | 62.9% | 96.2% | 72.8% | 55.3% | 60.2% | 65.2% | 67% | 41.8% | 91.6% | 56.9% | 69.4% | 85% | 68.4%
Cc1ccc(CSC2=C(Cl)CN(c3ccc(Cl)cc3)C2=O)cc1 | 105% | 98.4% | 104% | 103% | 103% | 95.2% | -4.44% (active) | 104% | 105% | 129% | 108% | 100% | 96.9% | 107% | 111% | 108% | 101% | 103% | 107% | 107%
CC1=C(C)C(=O)C(Nc2cccc(C(=O)OC(C)(C)C)c2)=CC1=O | 28.8% | 64.5% | 94.5% | 78.4% | 93.1% | 78.8% | 82.2% | 106% | 89.9% | 107% | 69.9% | 77.2% | 64.9% | 66.2% | 73.4% | 80.5% | 94.3% | 89.9% | 62.5% | 88.3%
O=c1c2cc(-c3ccc(F)cc3F)ccc2n(O)c(=O)n1-c1cccc(C(F)(F)F)c1 | -2.77% (active) | 14.3% | 5.99% (active) | -9.23% (active) | 6.68% (active) | -30% (active) | -14.2% (active) | 6.74% (active) | 30.9% | 73.9% | 25.5% | 3.41% (active) | -12.2% (active) | -10.3% (active) | 3.38% (active) | 17.4% | -11.2% (active) | 21.1% | -8.3% (active) | 17.6%
CC1=C(C)C(=O)C(Nc2ccc(C)c(C)c2)=C(Br)C1=O | 76.9% | 89.6% | 102% | 104% | 99.6% | 3.51% (active) | 97.2% | 103% | 105% | 116% | 109% | -2.41% (active) | 114% | 65.1% | 87.9% | 98.4% | 92.9% | 98.9% | 98.5% | 96.5%
